Data as given in PubChem BioAssay (NCATS).
Records with an inconclusive call do not appear. Unless noted, calls come from the whole dose curve; as a rule, active = well fitted curve in either direction with a large enough effect (not every such curve was filed as active); inconclusive = small, poorly fitted or top-dose-only effect, or another doubt; inactive = flat fitted curve, though single readings scatter.

Columns and labels:
[1] = AP1 Signaling Pathway (AID 357); conditions: ME-180 AP-1-bla reporter, EGF-induced, beta-lactamase ratio, 5 h; at 17.2 µM (top of the series) unless noted;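 note: ME-180 reporter cells stimulated with EGF at its EC50 level; % is set by controls: 0 for no effect and ±100 for the full control effect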
Summary of the method: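 In this screen, ME-180 cells in Opti-MEM with 0.5% dialyzed FBS received EC50 EGF and compound titrations for 5 h. AP-1 reporter beta-lactamase was detected via CCF4 ratio, giving AC50 for positive and negative modulators.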

[2] = NFAT Signaling Pathway (AID 444); conditions: Jurkat NFAT-bla M1, carbachol, beta-lactamase ratio, 5 h; at 17.2 µM (top of the series) unless noted;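 note: carbachol stimulus at about its EC50 of 1 µM final; % is set by controls: 0 for no effect and ±100 for the full control effect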
Summary of the method: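 Jurkat cells with NFAT-driven β-lactamase reporter and co-expressed M1 receptor, stimulated with carbachol (final 1 uM, ~EC50), compound titration, 5 h at 37 °C. CCF4 loaded 1 h at RT; 460/530 nm ratio gave %activity and AC50.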

[3] = Stat Signaling Pathway (AID 446); conditions: ME-180 SIE beta-lactamase reporter, IL-6 stimulated, 5 h; at 17.2 µM (top of the series) unless noted;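 note: ME-180 cervical cancer cells given 40 pM IL-6 alongside compound; SIE-controlled beta-lactamase reporter measured as 460/530 nm FRET emission ratio; % is set by controls: 0 for no effect and ±100 for the full control effect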
Summary of the method: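 ME-180 cells carrying a SIE-driven beta-lactamase reporter are stimulated with 40 pM IL-6 for 5 h at 37C in the presence of compound. The 460/530 nm FRET substrate ratio is read after 2.5 h at RT. Data are normalised to 300 pM IL-6 and to 125 nM JAK inhibitor controls.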

[4] = biological target: Glucocorticoid receptor (Homo sapiens) (UniProt P04150); assay: GR-GFP Redistribution (AID 450;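 active = compounds whose dose series gives a full or clear partial fitted curve of increased nuclear translocation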; note: potency is the fitted concentration of half-maximal effect)
Chain of Glucocorticoid receptor (Homo sapiens) (P04150 whole entry, looked up): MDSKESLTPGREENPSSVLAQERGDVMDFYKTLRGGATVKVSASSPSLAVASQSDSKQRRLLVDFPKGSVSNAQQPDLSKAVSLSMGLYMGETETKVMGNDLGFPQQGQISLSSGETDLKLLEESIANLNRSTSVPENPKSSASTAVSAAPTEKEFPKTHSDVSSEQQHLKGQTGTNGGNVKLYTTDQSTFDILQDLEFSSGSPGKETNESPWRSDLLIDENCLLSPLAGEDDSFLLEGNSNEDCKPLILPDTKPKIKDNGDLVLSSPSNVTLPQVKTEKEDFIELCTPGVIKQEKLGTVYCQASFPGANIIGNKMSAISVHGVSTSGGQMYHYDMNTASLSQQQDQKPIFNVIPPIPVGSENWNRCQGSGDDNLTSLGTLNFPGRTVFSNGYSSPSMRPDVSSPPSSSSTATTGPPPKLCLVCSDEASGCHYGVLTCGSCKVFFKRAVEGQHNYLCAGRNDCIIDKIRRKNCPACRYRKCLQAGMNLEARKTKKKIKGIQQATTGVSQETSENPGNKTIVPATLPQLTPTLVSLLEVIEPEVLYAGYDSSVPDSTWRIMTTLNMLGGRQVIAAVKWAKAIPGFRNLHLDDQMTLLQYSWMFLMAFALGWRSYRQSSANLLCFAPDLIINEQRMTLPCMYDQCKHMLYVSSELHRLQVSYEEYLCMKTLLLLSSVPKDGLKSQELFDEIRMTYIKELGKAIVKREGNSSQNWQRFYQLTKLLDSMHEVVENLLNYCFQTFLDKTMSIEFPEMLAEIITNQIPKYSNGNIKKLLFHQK

O=C1CC(c2ccccc2)NC(=O)N1 (centres undefined)
inactive: activity change, negative = inhibition [1] 8.17% | activity change, negative = inhibition [2] -2.15% | activity, negative = inhibition [3] -0.378% | Potency [4] > 20.6 µM

Cc1nc2n[nH]c(N)c2c2c1COC(C)(C)C2
inactive: activity change, negative = inhibition [1] 3.75% | activity change, negative = inhibition [2] -4.48% | activity, negative = inhibition [3] 3.57% | Potency [4] > 20.6 µM

C=CCOc1nc2c(c(=O)n(Cc3ccc(Cl)c(Cl)c3)c(=O)n2C)n1C
inactive: activity change, negative = inhibition [1] -3.25% | activity change, negative = inhibition [2] -2.4% | activity, negative = inhibition [3] 7.85% | Potency [4] > 20.6 µM

Nc1nc2n(n1)C(c1cccs1)CC(c1ccc(Br)cc1)N2 (centres undefined)
inactive: activity change, negative = inhibition [1] 0.611% | activity change, negative = inhibition [2] 11% | activity, negative = inhibition [3] 4.42% | Potency [4] > 20.6 µM

Cc1ccccc1COc1ccc(/C(O)=C2/C(=O)C(=O)N(CCCn3ccnc3)C2c2ccco2)cc1 (centres undefined)
inactive: activity change, negative = inhibition [1] -11.1% | activity change, negative = inhibition [2] 10.8% | activity, negative = inhibition [3] 3.48% | Potency [4] > 20.6 µM

CCCOc1ccc(/C(O)=C2/C(=O)C(=O)N(CCN(C)C)C2c2ccncc2)cc1 (centres undefined)
inactive: activity change, negative = inhibition [1] -5.87% | activity change, negative = inhibition [2] 4.76% | activity, negative = inhibition [3] 5.47% | Potency [4] > 20.6 µM

CCCc1nnc(NC(=O)Nc2ccccc2OC)s1
inactive: activity change, negative = inhibition [1] 0.551% | activity change, negative = inhibition [2] 25% | activity, negative = inhibition [3] -4.19% | Potency [4] > 20.6 µM

CCCCOc1ccc(C(=O)Nn2cnnc2)cc1
inactive: activity change, negative = inhibition [1] 15.5% | activity change, negative = inhibition [2] 4.61% | activity, negative = inhibition [3] 8.41% | Potency [4] > 20.6 µM

N#CC1=C(C=Nc2ccccc2O)CCC1
inactive: activity change, negative = inhibition [1] 12.3% | activity change, negative = inhibition [2] 8.46% | activity, negative = inhibition [3] -1.34% | Potency [4] > 20.6 µM

CC(C)c1nc2n[nH]c(N)c2c2c1CCC2
inactive: activity change, negative = inhibition [1] 3.28% | activity change, negative = inhibition [2] 9.31% | activity, negative = inhibition [3] -1.39% | Potency [4] > 20.6 µM

Cc1nnc(SCC(=O)N2CCOCC2)c2ccccc12
inactive: activity change, negative = inhibition [1] -1.59% | activity change, negative = inhibition [2] 3.16% | activity, negative = inhibition [3] 2.48% | Potency [4] > 20.6 µM

C=CCN(C(=O)CCC(=O)O)C1CC(=O)N(c2ccc(OC)cc2)C1=O (centres undefined)
inactive: activity change, negative = inhibition [1] 6.46% | activity change, negative = inhibition [2] -8.7% | activity, negative = inhibition [3] 5.71% | Potency [4] > 20.6 µM

Cc1cc(C)n(C(=O)CNC(=O)CCc2ccccc2)n1
inactive: activity change, negative = inhibition [1] 8.64% | activity change, negative = inhibition [2] 9.94% | activity, negative = inhibition [3] 2.58% | Potency [4] > 20.6 µM

Cn1c(=O)n(C)c2cc(C(=O)c3ccccc3)ccc21
inactive: activity change, negative = inhibition [1] 17.6% | activity change, negative = inhibition [2] -28.2% | activity, negative = inhibition [3] -6.62% | Potency [4] > 20.6 µM

Cc1cc(C)n(CC2CC(=O)N(c3ccc(C)c(Cl)c3)C2=O)n1 (centres undefined)
inactive: activity change, negative = inhibition [1] -6.66% | activity change, negative = inhibition [2] 13.9% | activity, negative = inhibition [3] -4.28% | Potency [4] > 20.6 µM

CCN1CCCC1Cn1cnc2c([nH]c3ccc(C)cc32)c1=O (centres undefined)
inactive: activity change, negative = inhibition [1] -6.04% | activity change, negative = inhibition [2] 8.74% | activity, negative = inhibition [3] 3.87% | Potency [4] > 20.6 µM

CCOP(=O)(c1ccccc1)C1(C#N)CCCC1 (centres undefined)
inactive: activity change, negative = inhibition [1] 8.95% | activity change, negative = inhibition [2] 7.44% | activity, negative = inhibition [3] 7.92% | Potency [4] > 20.6 µM

CCCCC(=O)Nc1c(O)c2ccccc2[nH]c1=O
inactive: activity change, negative = inhibition [1] 4% | activity change, negative = inhibition [2] -5.18% | activity, negative = inhibition [3] 1.28% | Potency [4] > 20.6 µM

CCOC(=O)NC(O)C(=O)c1cccs1 (centres undefined)
inactive: activity change, negative = inhibition [1] 11.6% | activity change, negative = inhibition [2] -1.46% | activity, negative = inhibition [3] 3.85% | Potency [4] > 20.6 µM

CCNC(=O)Nn1c(C)nnc1C
inactive: activity change, negative = inhibition [1] 15.4% | activity change, negative = inhibition [2] -5.86% | activity, negative = inhibition [3] 6.6% | Potency [4] > 20.6 µM

O=C(O)CN(c1ccccc1)C1SC(=O)NC1=O (centres undefined)
inactive: activity change, negative = inhibition [1] 3.92% | activity change, negative = inhibition [2] 20.4% | activity, negative = inhibition [3] 10.5% | Potency [4] > 20.6 µM

CSc1nc(C)cc(OCCNS(=O)(=O)c2cc(C)ccc2C)n1
inactive: activity change, negative = inhibition [1] -11.3% | activity change, negative = inhibition [2] -2.9% | activity, negative = inhibition [3] 1.66% | Potency [4] > 20.6 µM

Cc1ccc(S(=O)(=O)NC(=O)NCc2ccc3c(c2)OCO3)cc1
inactive: activity change, negative = inhibition [1] 12.9% | activity change, negative = inhibition [2] -5.13% | activity, negative = inhibition [3] 0.559% | Potency [4] > 20.6 µM

O=C(O)CC(NCc1ccco1)C(=O)OCCc1ccccc1 (centres undefined)
inactive: activity change, negative = inhibition [1] 2.29% | activity change, negative = inhibition [2] 5.37% | activity, negative = inhibition [3] 0.0661% | Potency [4] > 20.6 µM

CCOC(=O)CNS(=O)(=O)c1cc(-c2n[nH]c(=O)c3ccccc23)ccc1C
inactive: activity change, negative = inhibition [1] -5.55% | activity change, negative = inhibition [2] 5.83% | activity, negative = inhibition [3] -10.1% | Potency [4] > 20.6 µM

COc1ccc(-c2cc(-c3ccccc3)n3ncnc3n2)cc1
inactive: activity change, negative = inhibition [1] -5.02% | activity change, negative = inhibition [2] -9.06% | activity, negative = inhibition [3] 1.12% | Potency [4] > 20.6 µM
